miR-21 reporter – qHTS Assay for Modulators of miRNAs and/orActivators of miR-21. HeLa miR-21 FLuc reporter, luciferase, 48 h. Potency, µM (top dose mostly 38.3 µM), inactives show top-dose activity change, positive = activation, actives largely listed as activators. 340,000 tested, under 10 active;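 also: % of control where 0% means no effect; miR-21 action dims this reporter so a rising signal means less miR-21 action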
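Using DMEM plus 10% FBS, HeLa miR-21-FLuc cells are incubated with test compounds (final up to about 40uM) for 48 hours; firefly luciferase signal is then imaged following reagent-mediated lysis.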
B2AR arrestin – qHTS assay of beta-arrestin-biased ligands of beta2-adrenergic receptor. Beta-2 adrenergic receptor (Homo sapiens), P07550. 330,000 tested, 0.02% active. Potency, µM (series often up to 46.1 µM), for inactives: top-dose activation, hits mostly activators. beta-arrestin recruitment to beta2AR, cell-based reporter;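 also: potency is read from the fitted curve at half-maximal effect; 0% = DMSO controls and full agonism = EC100 isoproterenol or metaproterenol; nearly all actives have a fitted effect of over 65% in size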
Target sequence (P07550 whole entry, looked up): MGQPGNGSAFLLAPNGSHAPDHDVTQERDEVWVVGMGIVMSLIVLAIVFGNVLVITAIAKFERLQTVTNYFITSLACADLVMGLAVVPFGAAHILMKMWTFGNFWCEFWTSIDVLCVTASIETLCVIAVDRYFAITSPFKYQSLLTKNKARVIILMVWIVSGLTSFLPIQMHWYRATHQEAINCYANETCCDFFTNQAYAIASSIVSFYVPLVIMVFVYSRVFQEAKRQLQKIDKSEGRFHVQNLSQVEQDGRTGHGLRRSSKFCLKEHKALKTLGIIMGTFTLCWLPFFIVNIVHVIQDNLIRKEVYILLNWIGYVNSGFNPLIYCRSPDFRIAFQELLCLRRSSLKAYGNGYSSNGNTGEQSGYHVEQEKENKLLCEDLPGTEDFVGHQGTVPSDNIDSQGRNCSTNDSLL
A549 tox-1 – Nrf2 qHTS screen for inhibitors: counterscreen for cytotoxicity; A549 ARE-Fluc cells, CellTiter-Fluor viability, 18-24 h; Potency, µM (highest dose often 46 µM), inactives show at the highest dose activity change, negative = cytotoxicity, most hits filed as inhibitors; 390,000 tested, 0.16% active; also: potency is read from the fitted curve at half-maximal effect; % is scaled to controls: 0 for no effect and ±100 for the full control effect
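A549 ARE-Fluc cells in 5% FBS OPTI-MEM, 5000 cells/well, rested 2 h then exposed to compounds in concentration-response for 18-24 h at 37 °C. Viability by CellTiter-Fluor fluorescence (Ex 405/Em 525) after 30 min; luciferase luminescence (BugLite, 15 min, RT) read afterwards.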
Nrf2 ARE act – qHTS of Nrf2 Activators; AREc32 ARE-luciferase reporter (MCF7-derived line), luminescence, 24 h; Potency, µM (highest dose often 46.1 µM), without a hit: top-dose activation, usual class: activators; 410,000 tested, 0.31% active; AID 624171, 2012; also: potency is read from the fitted curve at half-maximal effect; % of control where 0% means no effect; nearly all actives have a fitted effect of over 65% in size
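Nrf2 activation is followed as ARE-luciferase induction in the AREc32 line after one day of compound treatment; luminescence is read with Steady-Glo.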
Nrf2 block – Nrf2 qHTS screen for inhibitors; A549 ARE-Fluc reporter, luciferase luminescence, 18-24 h; Potency, µM (titrated, usually from 46 µM), for inactives: at the top dose activity change, negative = inhibition, hits mostly inhibitors; 360,000 tested, 2.1% active; also: potency is read from the fitted curve at half-maximal effect; % is scaled to controls: 0 for no effect and ±100 for the full control effect; nearly all actives have a fitted effect of over 60% in size
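Nrf2 function is reported as luminescence of an ARE-controlled luciferase in A549 cells. Compounds were tested at several concentrations, and a CellTiter-Fluor read on the same wells flagged cytotoxicity.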
FLuc counter 3 – Nrf2 qHTS screen for inhibitors: Purified Fluc Biochemical Counterscreen for Hit Validation; shares compounds with Nrf2 block; purified firefly luciferase, luminescence inhibition; Potency, µM (series often up to 57.5 µM), inactives show at the top dose activity change, negative = inhibition, most hits filed as inhibitors; 1,400 tested, 4% active; AID 720522, 2013; also: potency is read from the fitted curve at half-maximal effect; % is scaled to controls: 0 for no effect and ±100 for the full control effect; nearly all actives have a fitted effect of over 65% in size
A549 tox-2 – Nrf2 qHTS screen for inhibitors: A549 ARE-Fluc Cytotoxicity Counterscreen for Hit Validation; A549 ARE-Fluc cells, cytotoxicity counterscreen; Potency, µM (top dose mostly 46.1 µM), inactives show top-dose activity change, negative = cytotoxicity, most hits filed as inhibitors; 1,400 tested, 2% active; AID 720523, 2013; shares compounds with Nrf2 block;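 also: potency is read from the fitted curve at half-maximal effect; cells exposed to compounds for 18 to 24 hours; % is scaled to controls: 0 for no effect and ±100 for the full control effect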
Nrf2 ARE inh – Nrf2 qHTS screen for inhibitors: Nrf2 A549 ARE-Fluc Confirmation Assay for Hit Validation. 1,400 tested, 74% active. Potency, µM (titrated, usually from 46.1 µM), for inactives: at the top dose activity change, negative = inhibition, usual class: inhibitors. shares compounds with Nrf2 block. A549 ARE-firefly luciferase reporter, luminescence; also: potency is read from the fitted curve at half-maximal effect; % is scaled to controls: 0 for no effect and ±100 for the full control effect; nearly all actives have a fitted effect of over 65% in size
* hit, by the source's call; u = inconclusive; x = no result given. Compounds with a hit are over-represented: about 2.2% of the library has one in this group of screens. Calls follow the shape of the dose curve; as a rule, active = well fitted curve in the direction sought with a large enough effect; inconclusive = small, poorly fitted or top-dose-only effect, or another doubt; inactive = no such curve, though single readings can be large; an effect the other way counts as inactive or inconclusive.

SMILES	miR-21 reporter	B2AR arrestin	A549 tox-1	Nrf2 ARE act	Nrf2 block	FLuc counter 3	A549 tox-2	Nrf2 ARE inh
COc1ccccc1C(=O)Nc1nc(-c2ccc(S(=O)(=O)N3CCOCC3)cc2)cs1	u	-0.2%	-28.0%	-0.9%	5.17µM*	-12.3%	-16.9%	1.3µM*
COc1cccc(C2c3c(ncn(-c4ccccc4Br)c3=N)Oc3ccc4ccccc4c32)c1 (centres undefined)	x	x	-1.1%	x	9.0%	x	x	x
Cc1cc(-c2ccc(S(=O)(=O)NCc3ccccc3Cl)s2)on1	-3.2%	x	-2.1%	1.7%	-27.1%	x	x	x
CCOC(=O)C(CC)n1nnc2sc(-c3ccccc3)cc2c1=O (centres undefined)	-15.2%	x	0.4%	6.2%	u	x	x	x
COc1cccc2cc(C(=O)N3CC(C)OC(C)C3)c(=O)oc12 (centres undefined)	3.1%	0.4%	15.5%	0.2%	1.8%	x	x	x
O=C(CSc1ncnc2c1cnn2-c1ccc(F)cc1)NC1CCCC1	-17.1%	-0.4%	0.7%	0.5%	5.17µM*	-11.0%	-0.2%	u
CCc1cccc(C)c1NC(=O)c1cnn(-c2ccc(F)cc2)c1-n1cccc1	-0.7%	x	-5.4%	0.2%	u	x	x	x
COc1ccc(/C=C2\SC(=O)N(CCCC(=O)Nc3cc(Cl)ccc3C(=O)O)C2=O)cc1	x	-0.5%	-9.7%	-2.3%	0.731µM*	12µM*	-5.7%	1.46µM*
CCC(C)n1nccc1NC(=O)C(C)OC(=O)c1cc2ccccc2[nH]1 (centres undefined)	-3.8%	-0.1%	-5.6%	0.3%	u	x	x	x
CC(C)(C)c1cc(C(=O)Nc2cccnc2)cc(C(=O)Nc2cccnc2)c1	14.6%	0.3%	-20.5%	0.1%	9.2µM*	-5.4%	-5.5%	u
CCOc1ccc(S(=O)(=O)N(C)c2ccc(OCC(=O)Nc3nc4ccccc4s3)cc2)cc1	27.1%	-0.7%	-11.8%	3.2%	2.31µM*	1.5%	-2.3%	9.2µM*
COc1ccc(CCC(=O)Nc2cccc(S(=O)(=O)N3CCCCCC3)c2)cc1OC	x	-0.8%	u	0.9%	u	x	x	x
COc1ccc(-c2c(C)sc(NC(=O)c3ccnn3C)c2C#N)cc1	-30.8%	-0.5%	-9.5%	4.9%	6.51µM*	-13.9%	u	x
Cc1onc(-c2c(F)cccc2Cl)c1C(=O)Nc1nnc(C(F)(F)F)s1	29.0%	0.1%	u	4.9%	1.46µM*	-1.7%	-9.0%	0.116µM*
CC(/C=N\NC(=O)Cn1c(C)nc2ccccc21)=C\c1ccccc1	8.5%	0.2%	-18.9%	13.5%	8.2µM*	-2.2%	-17.9%	7.31µM*
CO/N=C/c1ccc(N2CCN(C(=O)c3ccc(Cl)cc3Cl)CC2)c([N+](=O)[O-])c1	27.3%	-0.1%	-28.1%	-0.1%	6.51µM*	-0.8%	-22.3%	11.6µM*
Cc1ccc(-c2csc(NC(=O)c3cccc([N+](=O)[O-])c3)n2)cc1	-4.9%	-0.2%	-4.8%	-0.8%	u	1.5%	-11.8%	1.46µM*
